# Data taken from paper PMC9911399, “Two distinct binding modes provide the RNA-binding protein RbFox with extraordinary sequence specificity”.
# Residue numbers refer to the chain shown, from its start. The full ranking holds about 16,000 sequences; the median of “ka relative to ugcaugu” is about 0.0091, and the highest 2% start at about 0.032. The sample as a whole holds a higher share of the highest values than the screen did.
# T1: RBFOX1 RRM (Homo sapiens, UniProt Q9NWB1 109-208)
# T1 sequence: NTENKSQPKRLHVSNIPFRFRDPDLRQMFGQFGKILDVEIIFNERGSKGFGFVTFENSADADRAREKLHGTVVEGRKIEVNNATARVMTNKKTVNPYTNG
# B1: CGGGCCC (DNA:RNA)
# RNA: GGGAGACCGGAAUUCAGAUUGUCCCGGGCCCUUAAAUCCCGUCGUAGCCACCA
# DNA 1: CAATCTGAATTCCGGTCTCCC
# DNA 2: TGGTGGCTACGACGGGATT
# B2: CGGGCCG (DNA:RNA)
# RNA: B1 RNA with C31G
# DNA 1: CAATCTGAATTCCGGTCTCCC
# DNA 2: TGGTGGCTACGACGGGATT
# B3: GGGCCCU (DNA:RNA)
# RNA: B1 RNA with C25G, G28C, C31U
# DNA 1: CAATCTGAATTCCGGTCTCCC
# DNA 2: TGGTGGCTACGACGGGATT
# B4: GGGGGCC (DNA:RNA)
# RNA: B1 RNA with C25G, C29G
# DNA 1: CAATCTGAATTCCGGTCTCCC
# DNA 2: TGGTGGCTACGACGGGATT
# B5: GGGCCUG (DNA:RNA)
# RNA: B1 RNA with C25G, G28C, C30U, C31G
# DNA 1: CAATCTGAATTCCGGTCTCCC
# DNA 2: TGGTGGCTACGACGGGATT
# B6: GGGCCGU (DNA:RNA)
# RNA: B1 RNA with C25G, G28C, C30G, C31U
# DNA 1: CAATCTGAATTCCGGTCTCCC
# DNA 2: TGGTGGCTACGACGGGATT
# B7: GGGGCCG (DNA:RNA)
# RNA: B1 RNA with C25G, C31G
# DNA 1: CAATCTGAATTCCGGTCTCCC
# DNA 2: TGGTGGCTACGACGGGATT
# B8: GGGGCCC (DNA:RNA)
# RNA: B1 RNA with C25G
# DNA 1: CAATCTGAATTCCGGTCTCCC
# DNA 2: TGGTGGCTACGACGGGATT
# B9: CGGCCUG (DNA:RNA)
# RNA: B1 RNA with G28C, C30U, C31G
# DNA 1: CAATCTGAATTCCGGTCTCCC
# DNA 2: TGGTGGCTACGACGGGATT
# B10: CACCUAU (DNA:RNA)
# RNA: B1 RNA with G26A, G27C, G28C, C29U, C30A, C31U
# DNA 1: CAATCTGAATTCCGGTCTCCC
# DNA 2: TGGTGGCTACGACGGGATT
# B11: AAGUACA (DNA:RNA)
# RNA: B1 RNA with C25A, G26A, G28U, C29A, C31A
# DNA 1: CAATCTGAATTCCGGTCTCCC
# DNA 2: TGGTGGCTACGACGGGATT
# B12: UGCGGAA (DNA:RNA)
# RNA: B1 RNA with C25U, G27C, C29G, C30A, C31A
# DNA 1: CAATCTGAATTCCGGTCTCCC
# DNA 2: TGGTGGCTACGACGGGATT
# B13: UCAUCGU (DNA:RNA)
# RNA: B1 RNA with C25U, G26C, G27A, G28U, C30G, C31U
# DNA 1: CAATCTGAATTCCGGTCTCCC
# DNA 2: TGGTGGCTACGACGGGATT
# B14: AUAAGUU (DNA:RNA)
# RNA: GGGAGACCGGAAUUCAGAUUGUCCAUAAGUUUUAAAUCCCGUCGUAGCCACCA
# DNA 1: CAATCTGAATTCCGGTCTCCC
# DNA 2: TGGTGGCTACGACGGGATT
# B15: UGAGCCA (DNA:RNA)
# RNA: B1 RNA with C25U, G27A, C31A
# DNA 1: CAATCTGAATTCCGGTCTCCC
# DNA 2: TGGTGGCTACGACGGGATT
# B16: ACAUCCA (DNA:RNA)
# RNA: B14 RNA with U26C, A28U, G29C, U30C, U31A
# DNA 1: CAATCTGAATTCCGGTCTCCC
# DNA 2: TGGTGGCTACGACGGGATT
# B17: UUUGAUA (DNA:RNA)
# RNA: B14 RNA with A25U, A27U, A28G, G29A, U31A
# DNA 1: CAATCTGAATTCCGGTCTCCC
# DNA 2: TGGTGGCTACGACGGGATT
# B18: CGGACUG (DNA:RNA)
# RNA: B1 RNA with G28A, C30U, C31G
# DNA 1: CAATCTGAATTCCGGTCTCCC
# DNA 2: TGGTGGCTACGACGGGATT
# B19: CAGACUG (DNA:RNA)
# RNA: B1 RNA with G26A, G28A, C30U, C31G
# DNA 1: CAATCTGAATTCCGGTCTCCC
# DNA 2: TGGTGGCTACGACGGGATT
# B20: UGGAGAC (DNA:RNA)
# RNA: B1 RNA with C25U, G28A, C29G, C30A
# DNA 1: CAATCTGAATTCCGGTCTCCC
# DNA 2: TGGTGGCTACGACGGGATT
# B21: GGGACUG (DNA:RNA)
# RNA: B1 RNA with C25G, G28A, C30U, C31G
# DNA 1: CAATCTGAATTCCGGTCTCCC
# DNA 2: TGGTGGCTACGACGGGATT
# B22: UGGACUG (DNA:RNA)
# RNA: B1 RNA with C25U, G28A, C30U, C31G
# DNA 1: CAATCTGAATTCCGGTCTCCC
# DNA 2: TGGTGGCTACGACGGGATT
# B23: UGUGGAC (DNA:RNA)
# RNA: B1 RNA with C25U, G27U, C29G, C30A
# DNA 1: CAATCTGAATTCCGGTCTCCC
# DNA 2: TGGTGGCTACGACGGGATT
# B24: GGGACCG (DNA:RNA)
# RNA: B1 RNA with C25G, G28A, C31G
# DNA 1: CAATCTGAATTCCGGTCTCCC
# DNA 2: TGGTGGCTACGACGGGATT
# B25: GGACUGU (DNA:RNA)
# RNA: B14 RNA with A25G, U26G, A28C, G29U, U30G
# DNA 1: CAATCTGAATTCCGGTCTCCC
# DNA 2: TGGTGGCTACGACGGGATT
# B26: AGGACUG (DNA:RNA)
# RNA: B14 RNA with U26G, A27G, G29C, U31G
# DNA 1: CAATCTGAATTCCGGTCTCCC
# DNA 2: TGGTGGCTACGACGGGATT
# Target: T1, RBFOX1 RRM
# Assay: EMSA; HiTS-Eq, 1 nM pool, 10 min; buffer printed only for the single-RNA assays: 10 mM Tris pH 7.5, 150 mM NaCl, 3.4 mM EDTA, 0.001% NP-40, 30 C
# Conditions: tags: His6 N-terminal (pET28a); label: 5' 32P
# How it was run: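 Purified wild-type or mutant RbFox RRM at increasing concentrations was equilibrated with 1 nM of 5′-radiolabelled RNA carrying 7 randomized nucleotides for 10 min in 50 µL. Unbound RNA was separated by 8% native PAGE and sequenced. Relative association constants came from read-count changes of each RNA species compared with the control reaction, normalised to the cognate motif.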
row,Binder,binding signal
1,B1,0.0176 KA relative to UGCAUGU
2,B2,0.0351 KA relative to UGCAUGU
3,B3,0.00615 KA relative to UGCAUGU
4,B4,0.0256 KA relative to UGCAUGU
5,B5,0.0377 KA relative to UGCAUGU
6,B6,0.0153 KA relative to UGCAUGU
7,B7,0.027 KA relative to UGCAUGU
8,B8,0.0409 KA relative to UGCAUGU
9,B9,0.0257 KA relative to UGCAUGU
10,B10,0.000316 KA relative to UGCAUGU
11,B11,0.00261 KA relative to UGCAUGU
12,B12,0.0165 KA relative to UGCAUGU
13,B13,0.0124 KA relative to UGCAUGU
14,B14,0.00282 KA relative to UGCAUGU
15,B15,0.00784 KA relative to UGCAUGU
16,B16,0.000399 KA relative to UGCAUGU
17,B17,0.0145 KA relative to UGCAUGU
18,B18,0.0352 KA relative to UGCAUGU
19,B19,0.0132 KA relative to UGCAUGU
20,B20,0.007 KA relative to UGCAUGU
21,B21,0.0322 KA relative to UGCAUGU
22,B22,0.0448 KA relative to UGCAUGU
23,B23,0.00524 KA relative to UGCAUGU
24,B24,0.0273 KA relative to UGCAUGU
25,B25,0.0223 KA relative to UGCAUGU
26,B26,0.0275 KA relative to UGCAUGU
